Out of some 190,000 compounds screened, about 1,300 (0.68%) were called active. What follows is part of a selection rich in actives, with near analogues and random picks from the rest. Values without a mark were called inactive. No stated cut-off is given here; in the data, active means inhibition above about 50%; inactive means the rest.
biological target: Mannose-6-phosphate isomerase (Homo sapiens) (UniProt P34949); assay: human PMI inhibitors, high substrate, primary screen, biochemical, fluorescence intensity, high mannose 6-phosphate (AID 1220); settings: recombinant PMI enzyme, coupled fluorescence intensity; at 20 µM; hits give high values
Sequence (P34949 whole entry, looked up): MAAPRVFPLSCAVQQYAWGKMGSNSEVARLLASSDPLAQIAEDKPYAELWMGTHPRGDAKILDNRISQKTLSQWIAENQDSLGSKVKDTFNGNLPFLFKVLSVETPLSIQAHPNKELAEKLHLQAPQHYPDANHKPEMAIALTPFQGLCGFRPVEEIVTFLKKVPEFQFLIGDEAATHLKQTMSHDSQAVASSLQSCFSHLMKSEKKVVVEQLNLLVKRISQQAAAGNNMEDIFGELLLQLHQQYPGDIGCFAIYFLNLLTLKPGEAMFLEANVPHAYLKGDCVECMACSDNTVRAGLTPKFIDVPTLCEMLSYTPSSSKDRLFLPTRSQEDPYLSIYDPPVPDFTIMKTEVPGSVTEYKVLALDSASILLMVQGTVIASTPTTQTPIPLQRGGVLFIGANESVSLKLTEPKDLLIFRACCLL

Row | SMILES | inhibition
1 | CCOc1ccc(NCCC#N)cc1 | 2.3%
2 | O=C1C(=Cc2ccco2)C(=O)c2ccccc21 | -11.7%
3 | C[C@H]1CC[C@@]2(O[C@H](CCO)C[C@@H](O)[C@@H]2O)O1 | 12.7%
4 | COC(=O)C1=C(C)NC(C)=C(C(=O)OC)C1c1ccccc1[N+](=O)[O-] | 79.4% (active)
5 | Fc1ccc(COc2cccc(CNCc3ccncc3)c2)cc1 | -15.5%
6 | CC1=CC(=O)C(C(C)C)=CC1=NC(=O)c1ccc(C)cc1 | 79% (active)
7 | CCOc1ccc(OCCCCNC(C)(C)C)cc1 | 58.8% (active)
8 | Cc1cccc(N2CCN(C(=S)Nc3ccc4nc(N5CCOCC5)cc(C)c4c3)CC2C)c1 (stereo not given) | 51.9% (active)
9 | O=c1nc2s/c(=C\c3ccc(-c4ccccc4[N+](=O)[O-])o3)c(=O)n2nc1-c1ccccc1 | 50.5% (active)
10 | C#Cc1ccc([C@@H]2C=C(C(=O)NCc3ccccc3)O[C@H](OCc3ccc(CO)cc3)C2)cc1 | 50.8% (active)
11 | CC(C)CCN1CCN(C2CCN(c3ccccc3)CC2)CC1CCO (stereo not given) | 7%
12 | Cc1csc(NC(=O)c2ccc(OCC3CCCO3)cc2)n1 (stereo not given) | 1.2%
13 | O=C(NCc1ccncc1)C1=NN(c2ccccc2)C(=O)CC1 | -91.4%
14 | Cc1cccc(-c2nnc(SCC#N)n2Cc2ccccc2)c1 | -0.8%
15 | Cc1nc2c3cc(F)ccc3n(Cc3ccccc3F)c2s1 | 14.7%
16 | COc1ccc2c(c1)O[C@H](c1ccc3c(c1)OCO3)[C@@H](O)C2=O | -2.7%
17 | Cc1ccc([N+](=O)[O-])cc1NC(=O)C[n+]1ccccc1 | 22.2%
18 | CCOC(=O)C(Cc1c(F)cccc1Cl)c1ccnc2nc(N)nn12 (stereo not given) | 64.8% (active)
19 | CN(C)S(=O)(=O)c1ccc(NC(=S)NC(=O)Cc2ccccc2)cc1 | -3.1%
20 | CC1(C)CC(=O)C(C2c3ccccc3Oc3ccccc32)C(=O)C1 | 52.9% (active)
21 | Cc1cc(F)ccc1NCc1cc2c(cc1[N+](=O)[O-])OCO2 | 37.6%
22 | CCN(CC)S(=O)(=O)c1cccc(NC(=O)c2cc(=O)[nH]c3ccccc23)c1 | 4.5%
23 | CN(C)c1ccc(C(=S)N2CCN(c3ccccc3)CC2)cc1 | 8.2%
24 | Cc1cc(C)cc(NC(=O)C2(c3cccs3)CCOCC2)c1 | 3.6%

Row | SMILES | inhibition
25 | COc1ccc([C@H](C)NC[C@H](O)c2ccc(O)c(NC=O)c2)cc1 | 10.4%
26 | CCOc1ccc(NC(=O)CN2CCN(CC(=O)Nc3ccc4c(c3)OCCO4)CC2)cc1 | -12.8%
27 | O=C1C(c2ccncc2)=C(O)c2ccccc21 | -4.7%
28 | CC(C)c1ccc(OC(=O)NCCO)cc1 | 9.1%
29 | Cc1cc(C)n(-c2nc(NCc3cccnc3)c3c4c(sc3n2)COC(C)(C)C4)n1 | 6.9%
30 | COc1nnc(-c2ccc(N3CCCCC3)c(NC(C)=O)c2)c2ccccc12 | -9.2%
31 | Cc1nc2cc(C)c(C)cc2s1 | -8.8%
32 | CCn1c(SCC(=O)N/N=C/C=C\c2ccccc2[N+](=O)[O-])nc2ccccc21 | 6.4%
33 | COc1ccc(NC(C)=O)cc1NC(C)C(=O)Nc1ccc(F)cc1 (stereo not given) | 7%
34 | COC(=O)c1c(-c2ccccc2)csc1NC(=O)C1CC=CCC1C(=O)O (stereo not given) | -0.2%
35 | O=C1/C(=C\c2ccco2)CCC/C1=C\c1ccco1 | -57.2%
36 | Cc1ccc(C2C(C#N)=C(N)N(N(C)C)C3=C2C(=O)CCC3)cc1 (stereo not given) | 57.8% (active)
37 | CCn1c(C(C)NC(=O)Cc2ccccc2)nc2ccccc21 (stereo not given) | -0.2%
38 | CC(=O)c1coc2c1cc(O)c1ccccc12 | 4.7%
39 | C/C(CC(=O)Nc1cccc(Cl)c1Cl)=N\NC(=O)c1ccccc1Br | 50.8% (active)
40 | Cc1cc(C)cc(NC(=S)NCC2CCN(C(C)c3ccccc3)C2)c1 (stereo not given) | -1.3%
41 | CCN(CC)c1ccc(/C=N/N2C(=O)c3ccccc3C2=O)c(O)c1 | -18.7%
42 | Nc1nc(SCC(=O)NCCCO)nc2sc3c(c12)CCC3 | 57% (active)
43 | COc1cc(C)c(Cl)cc1S(=O)(=O)NCCCN1CCOCC1 | 2%
44 | Cc1ccc(OCC(=O)Nc2nnc(C3CCCO3)s2)c(Br)c1 (stereo not given) | 5.8%
45 | CCOC(=O)Cc1csc(NC(=O)NC2(C(F)(F)F)Oc3ccc(Cl)cc3O2)n1 (stereo not given) | 47.9%
46 | Cc1cc(NC(=O)NC2(C(F)(F)F)Oc3ccc(Cl)cc3O2)no1 (stereo not given) | 12.7%
47 | COc1cc(/C=C(\C#N)c2nc3ccccc3s2)ccc1OCC(=O)Nc1ccccc1 | -0.3%
48 | Cc1cc(Cl)ccc1NC(=O)Cn1cncn1 | 62.6% (active)

Row | SMILES | inhibition
49 | CCC(=O)Nc1ccc(NC(=S)NC(=O)Cc2ccccc2)cc1 | 6%
50 | Cc1ccc2ncccc2c1N | 63.7% (active)
51 | Cc1cc2nccc(-c3ccccn3)n2n1 | -0.9%
52 | Cc1ccc(NS(=O)(=O)c2ccc3[nH]c(=O)c(=O)[nH]c3c2)cc1Cl | 14.3%
53 | COc1ccc(NC(=S)Nc2ccc3nsnc3c2)cc1 | 47%
54 | CC1(C)CC(=O)C(C=Nc2ccc3[nH]ncc3c2)=C(O)C1 | 38.6%
55 | Clc1ccc(CSc2ncnc3nc[nH]c23)cc1 | 3.6%
56 | Cc1cc(Cl)ccc1Oc1ccc(C(N)=O)cc1[N+](=O)[O-] | 5.8%
57 | COc1ccccc1NC(=O)Nc1nc(C(C)(C)C)cs1 | 56.3% (active)
58 | CN(C)c1cc[nH]c(=O)c1C#N | 6.4%
59 | CCOc1ccc(NC(=O)CSc2nc3c(c(=O)n2C)SC(C)C3)cc1 (stereo not given) | 4.9%
60 | CCCNC(=O)Cc1c(O)c2ccccc2[nH]c1=O | 6.5%
61 | COCCN1CC(=O)N(c2cccc(C)c2C)C(c2ccc(Cl)cc2)C1=O (stereo not given) | -1.2%
62 | CC(C)(C)c1cc(N)n(-c2ccc(C(=O)O)cc2)n1 | 52.8% (active)
63 | O=C1C(=C(O)c2ccccc2)C(=O)c2ccccc21 | -47.9%
64 | COCCCn1c(=N)c(C(=O)NCC2CCCO2)cc2c(=O)n3ccccc3nc21 (stereo not given) | 5.1%
65 | CCn1c(CNc2ccc(F)cc2)nnc1SCC(=O)Nc1ccccc1OC | 4%
66 | CCOC(=O)c1ccccc1NC1OC(=O)c2ccccc21 (stereo not given) | 6.8%
67 | CSc1nc(-c2ccccc2)c(-c2ccccc2)[nH]1 | -9.1%
68 | COc1ccc(S(=O)(=O)N(CC(C)C)CC(C)C)c2cccnc12 | 10.4%
69 | O=C(NCc1ccccc1)C1=C[C@@H](c2ccccc2)C[C@@H](OCc2ccc(CO)cc2)O1 | 61.7% (active)
70 | N#Cc1c(NC(=O)c2ccccc2Cl)n(Cc2ccccc2)c2nc3ccccc3nc12 | 32.7%
71 | O=C(NCc1ccccc1)Nc1cccn(Cc2ccccc2F)c1=O | 20.5%
72 | Cc1nn(-c2ccccc2)c2[nH]c(=O)c(CNCc3ccc4c(c3)OCO4)cc12 | 2.9%

Row | SMILES | inhibition
73 | O=C(Cn1nc(C(F)(F)F)c2c1CCC2)N1CCN(c2ccccc2)CC1 | 9.9%
74 | CC(=O)NCCc1ccc(S(=O)(=O)N2CCOCC2)cc1 | -2.7%
75 | CCc1ccc(N=c2c([N+](=O)[O-])nn(-c3ccccc3)n2O)cc1 | 2.1%
76 | Cn1c(SCC(=O)c2ccc3c(c2)OCO3)nnc1C1COc2ccccc2O1 (stereo not given) | 1.3%
77 | CCN(CC)c1ccc(/C=N/NC(=S)NCc2ccccc2)c(O)c1 | 1.2%
78 | CC(C)C(O)(C#CCN1CCCCC1)C(C)C | 2.1%
79 | O=C(O)Cc1cn(Cc2ccc(F)cc2)c2ccccc12 | -9.7%
80 | Clc1ccc(C2=NCCN2)cc1 | 1.4%
81 | CC(=O)N1CCC(N(CCCOC(C)C)C(=O)Nc2ccc(C)c(C)c2)CC1 | 0.4%
82 | O=C(Nc1ccccc1)C1=C[C@@H](c2ccccc2)C[C@@H](OCc2ccc(CO)cc2)O1 | 15.7%
83 | CN1CCN(/C=C2\SC(=S)NC2=O)CC1 | -4.7%
84 | COc1ccc(N=Cc2cc(Cc3ccccc3Cl)cc([N+](=O)[O-])c2O)cc1OC | 54.9% (active)
85 | CC(C)c1ccccc1NC(=S)NCc1ccccc1F | 1.9%
86 | O=C(O)CCc1c(C(=O)O)[nH]c2ccccc12 | -4.7%
87 | COc1ccc(OCC(=O)Nc2ccc3c(c2)nc2n3CCSC2)cc1 | 7.8%
88 | O=C(Nc1cccc2ccccc12)N1CCN(c2ncccn2)CC1 | 68.9% (active)
89 | CC(C)N(C(=O)CSc1nnc(CN2CCCCCC2=O)n1-c1ccccn1)C(C)C | -4.7%
90 | Clc1ccccc1OCc1nnc(-c2ccccc2Br)o1 | 5.6%
91 | O=C1Nc2ccc(NS(=O)(=O)c3cccs3)c3cccc1c23 | 65.7% (active)
92 | O=C(NNc1cc(N2CCOCC2)nc(N2CCOCC2)n1)c1ccc(Cl)c(Cl)c1 | 48.8%
93 | Cc1ccc2cccc(OCCOCCOc3ccccc3Br)c2n1 | 35.7%
94 | CCOC(=O)c1c(NCC2CCCO2)c2ccccc2[nH]c1=O (stereo not given) | -10.2%
95 | Cc1ccc(C)n1-c1ccc(N(C)C)cc1 | 66.1% (active)

Reference: PubChem BioAssay AID1220 (Sanford-Burnham Center for Chemical Genomics, 2008)
